Results filed as inconclusive are left out. The source made the active and inactive calls. Unless noted, calls follow the shape of the dose curve; as a rule, active = well fitted curve in the direction sought with a large enough effect in the repeat runs; inconclusive = weak or mixed curves; inactive = no such curve, though single readings can be large; an effect the other way counts as inactive or inconclusive.
Key:
[1] = qHTS assay to identify small molecule agonists of the peroxisome proliferator-activated receptor delta (PPARd) signaling pathway - cell viability counter screen (AID 743211); also: nearly all actives have a fitted effect of over 55% in size
Method in brief: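 Viability of GeneBLAzer PPARd UAS-bla HEK293H cells was assessed after 17 h compound incubation at 37C, using CellTiter-Glo reagent added after the reporter read and luminescence recorded 30 min later.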

[2] = molecular target: Peroxisome proliferator-activated receptor delta (Homo sapiens) (UniProt Q03181); assay: qHTS assay to identify small molecule agonists of the peroxisome proliferator-activated receptor delta (PPARd) signaling pathway (AID 743212; calls by dose curve;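 also: HEK293H cells with PPARd UAS beta-lactamase reporter GeneBLAzer system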)
Sequence of Peroxisome proliferator-activated receptor delta (Homo sapiens) (Q03181 whole entry, looked up): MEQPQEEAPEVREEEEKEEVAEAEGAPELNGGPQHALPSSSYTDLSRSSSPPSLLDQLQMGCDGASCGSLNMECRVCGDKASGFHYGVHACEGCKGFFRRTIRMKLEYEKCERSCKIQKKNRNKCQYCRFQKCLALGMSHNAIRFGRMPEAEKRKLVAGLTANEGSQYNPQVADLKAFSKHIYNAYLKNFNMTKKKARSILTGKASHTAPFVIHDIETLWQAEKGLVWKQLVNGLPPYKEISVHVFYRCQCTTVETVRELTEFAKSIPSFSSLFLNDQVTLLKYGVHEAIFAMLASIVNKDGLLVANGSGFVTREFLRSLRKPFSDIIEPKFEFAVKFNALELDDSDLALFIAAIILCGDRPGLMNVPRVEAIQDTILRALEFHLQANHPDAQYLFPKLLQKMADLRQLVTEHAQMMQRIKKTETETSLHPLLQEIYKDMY
Method in brief: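 Steps: seed PPARd-bla HEK293H cells; incubate 5 h, 37 C, 5% CO2; add compounds in DMSO; incubate, 37 C; add LiveBLAzer B/G FRET substrate; hold 2 h at room temperature; measure fluorescence.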

[3] = qHTS assay to identify small molecule antagonists of the peroxisome proliferator-activated receptor delta (PPARd) signaling pathway - cell viability counter screen (AID 743213); also: nearly all actives have a fitted effect of over 50% in size
Method in brief: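 In this counter screen, HEK293H cells carrying a UAS-beta-lactamase reporter are co-treated with test compounds and 300 nM L165041 (final) for 17 h at 37 C; cell viability is quantified by CellTiter-Glo luminescence.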

[4] = molecular target: Peroxisome proliferator-activated receptor delta (Homo sapiens) (UniProt Q03181); assay: qHTS assay to identify small molecule antagonists of the peroxisome proliferator-activated receptor delta (PPARd) signaling pathway (AID 743215; active = well fitted inhibition curve with a large enough effect in the signal ratio in the repeat runs, not every such curve was filed as active; the % refers to the signal ratio;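 also: cells stimulated with agonist L165041 at 300 nM final during compound exposure; series mostly up to about 62 µM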)
Method in brief: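 Plated HEK293H PPARd-bla cells rested 5 h at 37 C and 5% CO2. Compound, then agonist L165041 at 300 nM final, was added; 17 h at 37 C followed. Substrate loading, 2 h room temperature, fluorescence measured.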

[5] = molecular target: Bile acid receptor (Homo sapiens) (UniProt Q96RI1); assay: qHTS assay to identify small molecule antagonists of the farnesoid-X-receptor (FXR) signaling pathway (AID 743217; active = well fitted inhibition curve with a large enough effect in the signal ratio in the repeat runs, not every such curve was filed as active; the % refers to the signal ratio)
Sequence of Bile acid receptor (Homo sapiens) (Q96RI1 whole entry, looked up): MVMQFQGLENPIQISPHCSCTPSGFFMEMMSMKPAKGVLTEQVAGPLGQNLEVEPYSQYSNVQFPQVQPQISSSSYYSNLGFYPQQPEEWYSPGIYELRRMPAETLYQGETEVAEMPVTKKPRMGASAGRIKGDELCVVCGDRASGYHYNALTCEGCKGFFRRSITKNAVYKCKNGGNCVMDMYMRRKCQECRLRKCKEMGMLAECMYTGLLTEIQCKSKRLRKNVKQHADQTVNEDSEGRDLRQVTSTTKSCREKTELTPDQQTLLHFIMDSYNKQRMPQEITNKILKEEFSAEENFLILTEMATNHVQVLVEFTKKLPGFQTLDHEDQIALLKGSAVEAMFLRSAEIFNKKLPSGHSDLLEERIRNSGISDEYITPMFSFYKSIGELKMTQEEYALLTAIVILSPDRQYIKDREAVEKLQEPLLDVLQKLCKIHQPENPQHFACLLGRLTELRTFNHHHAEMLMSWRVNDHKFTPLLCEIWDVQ
Method in brief: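 Screen of the Tox21 10K library in quantitative HTS format using FXR-UAS-bla HEK 293T reporter cells. Agonist chenodeoxycholic acid, 50 uM final, added with compounds; 16 h incubation at 37 °C; beta-lactamase FRET fluorescence measured.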

[6] = qHTS assay to identify small molecule agonists of the farnesoid-X-receptor (FXR) signaling pathway - cell viability counter screen (AID 743218); also: nearly all actives have a fitted effect of over 45% in size
Method in brief: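 Viability of FXR-bla HEK 293T cells is measured by ATP-based CellTiter-Glo luminescence following 16 h compound treatment at 37 C and a prior 2 h room-temperature beta-lactamase substrate step.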

[7] = molecular target: Bile acid receptor (Homo sapiens) (UniProt Q96RI1); assay: qHTS assay to identify small molecule agonists of the farnesoid-X-receptor (FXR) signaling pathway (AID 743220; active = well fitted activation curve with a large enough effect in the signal ratio in the repeat runs, not every such curve was filed as active; the % refers to the signal ratio)
Method in brief: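 FXR-UAS-bla HEK 293T cells carrying a UAS-driven beta-lactamase reporter were plated for 5 h at 37C/5% CO2, then exposed to DMSO-dissolved Tox21 10K compounds for 16 h at 37C. A LiveBLAzer B/G FRET substrate was loaded for 2 h at room temperature before fluorescence reading.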

[8] = qHTS assay to identify small molecule antagonists of the farnesoid-X-receptor (FXR) signaling pathway - cell viability counter screen (AID 743221; active = well fitted cell-killing curve with a large enough effect in the repeat runs, not every such curve was filed as active; also: nearly all actives have a fitted effect of over 50% in size)
Method in brief: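 Quantitative HTS of the Tox21 10K library run in parallel with the beta-lactamase reporter read. HEK 293T cells carrying a UAS-driven bla reporter got compound and 50 uM CDCA (final) for 16 h; ATP-based luminescence followed.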

[9] = qHTS assay to identify small molecule antagonists of the vitamin D receptor (VDR) signaling pathway - cell viability counter screen (AID 743225); also: nearly all actives have a fitted effect of over 50% in size
Method in brief: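 Cells (VDR-UAS-bla HEK 293T) are plated, rested 4 h at 37C, dosed with compound and 3 nM final 1-alpha,25-dihydroxy vitamin D3, and incubated 16 h. Viability is taken from CellTiter-Glo luminescence in the reporter wells.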

[10] = qHTS assay to identify small molecule agonists of the NFkB signaling pathway (AID 1159509; active = well fitted curve in the direction sought with a large enough effect in the signal ratio in the repeat runs, not every such curve was filed as active; the % refers to the signal ratio; also: series mostly up to about 61 µM)
Method in brief: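 Readout: FRET fluorescence, 405 nm excitation, 460/530 nm emission; beta-lactamase expression disrupts FRET. Cells: ME-180 stably carrying NF-kB-driven bla reporter. Compound exposure 5 hr, 37 C, 5% CO2.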

[11] = qHTS assay to identify small molecule agonists of the endoplasmic reticulum stress response signaling pathway (AID 1159516; active = well fitted activation curve with a large enough effect in the signal ratio in the repeat runs, not every such curve was filed as active; the % refers to the signal ratio)
Method in brief: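 Using a HeLa line with an ESRE-driven beta-lactamase gene, agonist activity was measured by FRET substrate fluorescence (460 and 530 nm emission) after cells were treated with compounds for 5 hr at 37 C and 5% CO2.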

[12] = qHTS assay to identify small molecule agonists of the endoplasmic reticulum stress response signaling pathway - cell viability counter screen (AID 1159517; calls by dose curve;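 also: HeLa cells carrying an ER stress response element beta-lactamase reporter; series mostly up to about 61 µM; nearly all actives have a fitted effect of over 50% in size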)
Method in brief: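 After overnight attachment, ESRE-bla HeLa cells were treated with Tox21 library compounds for 5 hr. CellTiter-Glo luminescence, read 30 min post-addition at room temperature, reported viability.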

[13] = qHTS assay to identify small molecule antagonists of the retinoid-related orphan receptor gamma (ROR-gamma) signaling pathway - cell viability counter screen (AID 1159520); also: nearly all actives have a fitted effect of over 50% in size
Method in brief: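 Cytotoxicity was read from cellular ATP (CellTiter-Glo luminescence) after 16 hr at 37 C with 1 uM doxycycline induction. The inducer was added 2 hr after compound transfer to Tet-on ROR gamma CHO cells.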

[14] = molecular target: Nuclear receptor ROR-gamma (Homo sapiens) (UniProt P51449); assay: qHTS assay to identify small molecule antagonists of the retinoid-related orphan receptor gamma (ROR-gamma) signaling pathway (AID 1159521)
Method in brief: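 RORγ antagonism is scored from reduced reporter luminescence in Tet-on CHO cells. Induction used 1 uM final doxycycline hyclate for 16 h at 37 C, following a 2 h compound exposure.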

[15] = qHTS assay to identify small molecule agonists of the AP-1 signaling pathway - cell viability counter screen (AID 1159525; calls by dose curve; also: nearly all actives have a fitted effect of over 55% in size)
Method in brief: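 Intracellular ATP by Cell Titer Glo luminescence (30 min, RT) in the same ME-180 AP-1-bla wells after the 5 h compound exposure at 37 °C. Normalised to tetra n-octyl ammonium bromide and DMSO controls.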

[16] = qHTS assay to identify small molecule agonists of the AP-1 signaling pathway (AID 1159526; calls by dose curve)
[17] = molecular target: Vitamin D3 receptor (Homo sapiens) (UniProt P11473); assay: qHTS assay to identify small molecule agonists of the vitamin D receptor (VDR) signaling pathway (AID 743222; calls by dose curve)
Sequence of Vitamin D3 receptor (Homo sapiens) (P11473 whole entry, looked up): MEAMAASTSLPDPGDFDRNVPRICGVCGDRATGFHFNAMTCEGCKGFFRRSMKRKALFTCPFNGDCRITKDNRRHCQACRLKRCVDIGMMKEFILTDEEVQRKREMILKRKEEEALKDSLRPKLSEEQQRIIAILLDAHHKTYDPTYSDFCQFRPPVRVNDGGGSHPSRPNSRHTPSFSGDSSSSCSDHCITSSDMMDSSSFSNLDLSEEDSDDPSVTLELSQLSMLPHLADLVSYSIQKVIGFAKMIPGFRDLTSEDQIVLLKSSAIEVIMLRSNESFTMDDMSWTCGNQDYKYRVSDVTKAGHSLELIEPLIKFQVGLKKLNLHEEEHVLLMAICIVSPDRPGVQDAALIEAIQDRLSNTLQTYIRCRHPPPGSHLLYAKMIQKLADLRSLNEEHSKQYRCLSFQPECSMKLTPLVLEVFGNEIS
Method in brief: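 Fluorescence from cleaved LiveBLAzer B/G FRET substrate served as readout. VDR-bla cells had been treated 16 h at 37C with test compounds in DMSO, following a 4 h settling period, and substrate was loaded for 2 h at RT.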

[18] = molecular target: Vitamin D3 receptor (Homo sapiens) (UniProt P11473); assay: qHTS assay to identify small molecule antagonists of the vitamin D receptor (VDR) signaling pathway (AID 743223; active = well fitted inhibition curve with a large enough effect in the signal ratio in the repeat runs, not every such curve was filed as active; the % refers to the signal ratio)
Method in brief: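 Fluorescence from LiveBLAzer B/G FRET substrate, read after 2 h at room temperature, reflects beta-lactamase reporter activity in VDR-bla cells treated 16 h at 37C with compounds and agonist 1alpha,25-dihydroxyvitamin D3 (3 nM final).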

[19] = qHTS assay to identify small molecule agonists of the vitamin D receptor (VDR) signaling pathway - cell viability counter screen (AID 743224)
Method in brief: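 Compounds were pin-transferred onto VDR-bla cells plated 4 h earlier; following 16 h incubation at 37C, cell viability was quantified by CellTiter-Glo luminescence after 30 min at room temperature.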

Measured: Potency

O=c1cc[nH]c(=S)[nH]1
not listed: [17] | [18] | [19]
inactive: all other assays above

Cc1cc(=O)n(-c2ccccc2)n1C
not listed: [2] | [4]
inactive: all other assays above

CCCC(CCC)C(=O)O
not listed: [2] | [4] | [5] | [7] | [14] | [19]
inactive: all other assays above

NC(=O)c1cnccn1
not listed: [5] | [7] | [19]
inactive: all other assays above

CC(=O)NS(=O)(=O)c1ccc(N)cc1
not listed: [5] | [7] | [19]
inactive: all other assays above

C[C@]12C=CC(=O)C=C1CC[C@@H]1[C@@H]2[C@@H](O)C[C@@]2(C)[C@H]1CC[C@]2(O)C(=O)CO
not listed: [4] | [5] | [7] | [17] | [18] | [19]
inactive: all other assays above

N=C(N)c1ccc(OCCCCCOc2ccc(C(=N)N)cc2)cc1
not listed: [4] | [5] | [7]
inactive: all other assays above

Cn1c(=O)c2[nH]cnc2n(C)c1=O
not listed: [4] | [14] | [17] | [18] | [19]
inactive: all other assays above

Nc1ccc(S(=O)(=O)Nc2nccs2)cc1
not listed: [5] | [7] | [14] | [19]
inactive: all other assays above

Source: PubChem BioAssay (Tox21)
